# Experimental data: PMC11006913
# Experiments:
# PRRX1 [1] = target: PRRX1 (Homo sapiens, UniProt P54821 80-166, F113S); assay: PBM; 200 nM protein, PBS; settings: dsDNA, one strand shown
# PRRX1 [2] = target: PRRX1 (Homo sapiens, UniProt P54821 80-166); assay: PBM; 200 nM protein, PBS; settings: dsDNA, one strand shown
# Sequence of PRRX1 (Homo sapiens, UniProt P54821 80-166) (P54821 80-166): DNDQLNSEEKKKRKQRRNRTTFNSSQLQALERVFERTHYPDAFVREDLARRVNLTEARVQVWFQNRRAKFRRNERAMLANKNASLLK
# Sequence of PRRX1 (Homo sapiens, UniProt P54821 80-166, F113S) (P54821 80-166 F113S): as the sequence (P54821 80-166) above, with F34S counted along it
Sequence,binding signal (PRRX1 [1]),binding signal (PRRX1 [2])
AACCAATT,"10.4 upbm affinity estimate (log intensity, higher = more binding, comparable within an allelic series)","12.6 upbm affinity estimate (log intensity, higher = more binding, comparable within an allelic series)"
CCCGTACG,"9.21 upbm affinity estimate (log intensity, higher = more binding, comparable within an allelic series)","9.33 upbm affinity estimate (log intensity, higher = more binding, comparable within an allelic series)"
AATCATGT,"10.4 upbm affinity estimate (log intensity, higher = more binding, comparable within an allelic series)","12.2 upbm affinity estimate (log intensity, higher = more binding, comparable within an allelic series)"
TAAACTCA,"10.1 upbm affinity estimate (log intensity, higher = more binding, comparable within an allelic series)","11.1 upbm affinity estimate (log intensity, higher = more binding, comparable within an allelic series)"
CTGATGAA,"10 upbm affinity estimate (log intensity, higher = more binding, comparable within an allelic series)","11.2 upbm affinity estimate (log intensity, higher = more binding, comparable within an allelic series)"
CAATTCCC,"9.81 upbm affinity estimate (log intensity, higher = more binding, comparable within an allelic series)","11.3 upbm affinity estimate (log intensity, higher = more binding, comparable within an allelic series)"
ACCGTGCG,"9.48 upbm affinity estimate (log intensity, higher = more binding, comparable within an allelic series)","9.43 upbm affinity estimate (log intensity, higher = more binding, comparable within an allelic series)"
AGCTCGCA,"9.52 upbm affinity estimate (log intensity, higher = more binding, comparable within an allelic series)","9.05 upbm affinity estimate (log intensity, higher = more binding, comparable within an allelic series)"
CAGAACCC,"9.51 upbm affinity estimate (log intensity, higher = more binding, comparable within an allelic series)","9.39 upbm affinity estimate (log intensity, higher = more binding, comparable within an allelic series)"
ATTACAAC,"10.3 upbm affinity estimate (log intensity, higher = more binding, comparable within an allelic series)","12.1 upbm affinity estimate (log intensity, higher = more binding, comparable within an allelic series)"
AATATTAG,"10.5 upbm affinity estimate (log intensity, higher = more binding, comparable within an allelic series)","12.4 upbm affinity estimate (log intensity, higher = more binding, comparable within an allelic series)"
CCCCTTGC,"9.32 upbm affinity estimate (log intensity, higher = more binding, comparable within an allelic series)","9.53 upbm affinity estimate (log intensity, higher = more binding, comparable within an allelic series)"
GAATTATC,"10.5 upbm affinity estimate (log intensity, higher = more binding, comparable within an allelic series)","12.9 upbm affinity estimate (log intensity, higher = more binding, comparable within an allelic series)"
ATCATCAC,"10.1 upbm affinity estimate (log intensity, higher = more binding, comparable within an allelic series)","11.5 upbm affinity estimate (log intensity, higher = more binding, comparable within an allelic series)"
CGGAGCGC,"9.18 upbm affinity estimate (log intensity, higher = more binding, comparable within an allelic series)","9.3 upbm affinity estimate (log intensity, higher = more binding, comparable within an allelic series)"
CCTACTTA,"10.1 upbm affinity estimate (log intensity, higher = more binding, comparable within an allelic series)","11.6 upbm affinity estimate (log intensity, higher = more binding, comparable within an allelic series)"
GCCTCTCA,"9.4 upbm affinity estimate (log intensity, higher = more binding, comparable within an allelic series)","9.09 upbm affinity estimate (log intensity, higher = more binding, comparable within an allelic series)"
GCGTGCCA,"9.08 upbm affinity estimate (log intensity, higher = more binding, comparable within an allelic series)","9.45 upbm affinity estimate (log intensity, higher = more binding, comparable within an allelic series)"
CGTCACCC,"9.47 upbm affinity estimate (log intensity, higher = more binding, comparable within an allelic series)","9.31 upbm affinity estimate (log intensity, higher = more binding, comparable within an allelic series)"
CGTCTGGA,"9.4 upbm affinity estimate (log intensity, higher = more binding, comparable within an allelic series)","9.19 upbm affinity estimate (log intensity, higher = more binding, comparable within an allelic series)"

Sequence,binding signal (PRRX1 [1]),binding signal (PRRX1 [2])
AGCCTTTC,"9.3 upbm affinity estimate (log intensity, higher = more binding, comparable within an allelic series)","8.88 upbm affinity estimate (log intensity, higher = more binding, comparable within an allelic series)"
CCAGAGTC,"9.5 upbm affinity estimate (log intensity, higher = more binding, comparable within an allelic series)","9.46 upbm affinity estimate (log intensity, higher = more binding, comparable within an allelic series)"
CAGAGAGC,"9.56 upbm affinity estimate (log intensity, higher = more binding, comparable within an allelic series)","9.55 upbm affinity estimate (log intensity, higher = more binding, comparable within an allelic series)"
CGTGTGCA,"9.54 upbm affinity estimate (log intensity, higher = more binding, comparable within an allelic series)","9.31 upbm affinity estimate (log intensity, higher = more binding, comparable within an allelic series)"
ACAGTCGG,"9.61 upbm affinity estimate (log intensity, higher = more binding, comparable within an allelic series)","9.49 upbm affinity estimate (log intensity, higher = more binding, comparable within an allelic series)"
GAAAGACC,"9.56 upbm affinity estimate (log intensity, higher = more binding, comparable within an allelic series)","9.45 upbm affinity estimate (log intensity, higher = more binding, comparable within an allelic series)"
CCTGAGGC,"9.1 upbm affinity estimate (log intensity, higher = more binding, comparable within an allelic series)","9.44 upbm affinity estimate (log intensity, higher = more binding, comparable within an allelic series)"
AGATCAAT,"10.1 upbm affinity estimate (log intensity, higher = more binding, comparable within an allelic series)","11.6 upbm affinity estimate (log intensity, higher = more binding, comparable within an allelic series)"
CGACGTTA,"9.76 upbm affinity estimate (log intensity, higher = more binding, comparable within an allelic series)","11.1 upbm affinity estimate (log intensity, higher = more binding, comparable within an allelic series)"
CCCCAATA,"9.73 upbm affinity estimate (log intensity, higher = more binding, comparable within an allelic series)","11 upbm affinity estimate (log intensity, higher = more binding, comparable within an allelic series)"
CCGAACCC,"9.23 upbm affinity estimate (log intensity, higher = more binding, comparable within an allelic series)","9.29 upbm affinity estimate (log intensity, higher = more binding, comparable within an allelic series)"
ATTTTTAA,"10.4 upbm affinity estimate (log intensity, higher = more binding, comparable within an allelic series)","12 upbm affinity estimate (log intensity, higher = more binding, comparable within an allelic series)"
CCGGGGTC,"9.27 upbm affinity estimate (log intensity, higher = more binding, comparable within an allelic series)","9.54 upbm affinity estimate (log intensity, higher = more binding, comparable within an allelic series)"
GTGTTAAC,"10.1 upbm affinity estimate (log intensity, higher = more binding, comparable within an allelic series)","11.8 upbm affinity estimate (log intensity, higher = more binding, comparable within an allelic series)"
CCCAGGGA,"9.4 upbm affinity estimate (log intensity, higher = more binding, comparable within an allelic series)","9.28 upbm affinity estimate (log intensity, higher = more binding, comparable within an allelic series)"
CGCGTCAG,"9.4 upbm affinity estimate (log intensity, higher = more binding, comparable within an allelic series)","9.26 upbm affinity estimate (log intensity, higher = more binding, comparable within an allelic series)"
CCTGGAAC,"9.61 upbm affinity estimate (log intensity, higher = more binding, comparable within an allelic series)","9.32 upbm affinity estimate (log intensity, higher = more binding, comparable within an allelic series)"
CTTCATTA,"10.5 upbm affinity estimate (log intensity, higher = more binding, comparable within an allelic series)","12.8 upbm affinity estimate (log intensity, higher = more binding, comparable within an allelic series)"
GGCCCTAC,"9.21 upbm affinity estimate (log intensity, higher = more binding, comparable within an allelic series)","9.08 upbm affinity estimate (log intensity, higher = more binding, comparable within an allelic series)"
AATCATCC,"10.3 upbm affinity estimate (log intensity, higher = more binding, comparable within an allelic series)","12.1 upbm affinity estimate (log intensity, higher = more binding, comparable within an allelic series)"
